# Results published in PubChem BioAssay.
# Calls of active or inactive are those of the source.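 Rule for the calls, unless noted: active = visual image review flags a hit and inhibition of aggregation exceeds 20%; inconclusive = visual hit but inhibition at or below 20%; inactive = no hit on visual image review.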
# Assays:
# [1] = inhibitors of TNFa-induced NFkB p65 translocation, primary screen, imaging, HUVEC, MLSMR starter and 10KST1 sets (AID 438;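 active = inhibition above 20% together with a positive visual image hit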;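 note: compound added about 3h40 before a 20 min TNFalpha stimulation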;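 for inhibition: signal is the nuclear over cytoplasmic p65 intensity ratio per well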); conditions: HUVEC TNFa-induced p65 nuclear translocation; cell count: measured here: nuclei count (cytotoxicity indicator), at 2.08 µM; inhibition: at 2 µM, stronger effect = higher value, 0% TNFa-plus-vehicle, 100% no-TNFa wells
# [2] = inhibitors of mutant huntingtin aggregation, primary screen, imaging, exon1htt(103Q)mCFP cells, high-content imaging (AID 483); conditions: exon1htt(103Q)mCFP cell line, aggregate imaging, at 2 µM; inhibition of aggregation: stronger effect = higher value; nuclei count: measured here: cell count, toxicity;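 note: compound exposure lasted 3 days before fixation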;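 for nuclei count: percent of the per-plate median nuclei count of sample wells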
# [3] = inhibitors of E-selectin induction by TNFa, primary screen, imaging, HUVEC, immunofluorescence, MLSMR starter and 10KST1 sets (AID 487;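 active = visually confirmed hit in the image check and inhibition above 20%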;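 for inhibition: signal is fraction of cell area covered by stained E-selectin grains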;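 for nuclei count: 100% = median nuclei count of all wells on the same plate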); conditions: HUVEC TNFalpha-induced E-selectin immunofluorescence imaging, at 2 µM; inhibition: stronger effect = higher value; nuclei count: measured here: cell number, toxicity
# [4] = DUSP6 inhibitors restoring Erk phosphorylation by chemical complementation, primary imaging in DUSP6-transfected HeLa (AID 609;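 active = compounds giving at least 50% inhibition in the cell-based MKP-3 phosphatase rescue imaging test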;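 for inhibition: phospho-Erk level distribution per well compared with pooled transfected vehicle control wells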); conditions: HeLa MKP-3 transfected, phospho-Erk imaging KS statistic, at 10 µM, cells stimulated with TPA for 15 min
# [5] = target: Dual specificity protein phosphatase 6 (Homo sapiens) (UniProt Q16828); assay: as above; conditions: HeLa MKP-3 transfected, phospho-Erk imaging KS statistic; at 10 µM; stronger effect = higher value; cells stimulated with TPA for 15 min
# [6] = target: Voltage-gated potassium channel subunit beta-2 (Rattus norvegicus) (UniProt P62483); assay: KvBeta enzyme negative modulators, primary screen, biochemical, NADPH fluorescence (AID 622;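 active = fluorescence slope higher than the sample average by over 3 SD, cut at about -0.22 in these data, passing the limit was not always enough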;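 note: slope of raw intensity against log time taken from 70 to 1610 s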); conditions: recombinant KvBeta, 4-cyanobenzaldehyde reduction, at 10 µM, stronger effect = higher value
# [7] = target: Voltage-gated potassium channel subunit beta-2 (Rattus norvegicus) (UniProt P62483); assay: KvBeta positive modulators, primary screen, biochemical, NADPH fluorescence (AID 623;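 active = NADPH fluorescence slope more negative than the mean of all samples by about 3 SD, 99.7% confidence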;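 note: fluorescence intensity change per second fitted from 20 to 320 s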); conditions: Recombinant KvBeta, NADPH fluorescence decrease slope, 10 min; at 10 µM; stronger effect = lower value
# [8] = target: Alpha-2C adrenergic receptor (Homo sapiens) (UniProt P18825); assay: modulators of alpha2C/GIRK thallium flux, primary screen, cell-based, HEK293 alpha2C/GIRK1/2 (AID 624;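 active = fluorescence slope after compound addition differing from the mean of all screened samples at 99.7% confidence, in either direction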;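 note: slope of fluorescence ratio to pre-addition baseline per second over 15 to 24 s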); conditions: thallium flux BTC fluorescence, at 10 µM, actives lie on both sides
# [9] = target: Muscarinic acetylcholine receptor M4 (Homo sapiens) (UniProt P08173); assay: compounds altering M4/GIRK thallium flux, either direction, primary screen, M4 allosteric agonist project, cell-based, HEK293 M4/GIRK, BTC-AM (AID 625;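 active = fluorescence slope after compound addition differing from the mean of all tested samples at 99.7% confidence, mostly higher but some lower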;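 note: thallium influx through GIRK channels coupled to M4 in HEK293 cells with BTC-AM dye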); conditions: at 10 µM, actives lie on both sides
# [10] = inhibitors of larval lipid processing in zebrafish, primary screen, whole organism, PED6 fluorescence, gall bladder and intestine (AID 686;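 active = a full or partial loss of lipid-probe fluorescence in the fish gall bladder, intestine or both, judged by eye; inactive = no fluorescence loss, or compound toxic to the fish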;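 note: larvae 5 to 7 days old with five fish per well; signal comes from phospholipase A2 cleavage of quenched PED6 carried via bile; overnight exposure to compound and PED6 before scoring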); conditions: Zebrafish larvae PED6 lipid processing, fluorescence scoring; screened at 20 µM (by protocol)
# [11] = inhibitors of Chlamydomonas gravitaxis, primary screen, whole organism, Chlamydomonas reinhardtii, WT vs cilia-less mutant, absorbance, 96-well (AID 463189;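 active = inhibition at or above 50% relative to wild type and mutant plate controls; inactive = inhibition below 50%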;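 note: 0% = wild type cc124 cells in DMSO and 100% = ciliumless bld1 mutant cells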); conditions: OD600 absorbance, 2 days, at 10 µM, stronger effect = higher value
# [12] = inhibitors of Sendai virus-induced IRF3 signaling, primary screen, TLR/RLR signaling modifier project, cell-based, Sendai virus stimulus, luciferase, 10K MLSCN set (AID 602276;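 active = inhibition at or above 50% at 10 µM; inactive = inhibition below 50%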;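 note: firefly luciferase from ISG56 promoter only with Renilla not read in this screen; 0% = Sendai virus plus DMSO and 100% = medium plus DMSO without virus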); conditions: HEK293 RL24 IRF3 luciferase reporter, at 10 µM, stronger effect = higher value
# [13] = inhibitors of poly I:C-induced TLR3 signaling, primary screen, cell-based, poly I:C stimulus, luciferase, 10K MLSCN set (AID 602277;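 active = inhibition of the reporter signal at or above 50%; inactive = inhibition below 50%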); conditions: HEK293-TLR3 RL24 IRF3 luciferase reporter, at 10 µM, stronger effect = higher value
# [14] = measured here: cell density z-score
# [15] = measured here: nuclear c-Myc green intensity z-score
# [16] = measured here: nuclear pErk red intensity z-score, stronger effect = higher value
# Alpha-2C adrenergic receptor (Homo sapiens), sequence (P18825 whole entry, looked up): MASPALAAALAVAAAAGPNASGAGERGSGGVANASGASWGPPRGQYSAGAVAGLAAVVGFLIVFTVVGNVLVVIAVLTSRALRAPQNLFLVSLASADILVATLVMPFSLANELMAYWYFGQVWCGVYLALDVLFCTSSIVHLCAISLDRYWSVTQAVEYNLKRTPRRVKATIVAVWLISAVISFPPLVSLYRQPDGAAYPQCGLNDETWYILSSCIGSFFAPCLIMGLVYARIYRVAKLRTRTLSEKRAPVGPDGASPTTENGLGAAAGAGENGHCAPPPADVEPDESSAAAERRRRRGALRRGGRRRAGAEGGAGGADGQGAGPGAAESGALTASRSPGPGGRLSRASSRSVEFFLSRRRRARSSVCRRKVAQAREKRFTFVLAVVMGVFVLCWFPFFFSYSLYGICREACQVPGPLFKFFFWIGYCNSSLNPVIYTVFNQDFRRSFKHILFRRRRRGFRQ
# Voltage-gated potassium channel subunit beta-2 (Rattus norvegicus), sequence (P62483 whole entry, looked up): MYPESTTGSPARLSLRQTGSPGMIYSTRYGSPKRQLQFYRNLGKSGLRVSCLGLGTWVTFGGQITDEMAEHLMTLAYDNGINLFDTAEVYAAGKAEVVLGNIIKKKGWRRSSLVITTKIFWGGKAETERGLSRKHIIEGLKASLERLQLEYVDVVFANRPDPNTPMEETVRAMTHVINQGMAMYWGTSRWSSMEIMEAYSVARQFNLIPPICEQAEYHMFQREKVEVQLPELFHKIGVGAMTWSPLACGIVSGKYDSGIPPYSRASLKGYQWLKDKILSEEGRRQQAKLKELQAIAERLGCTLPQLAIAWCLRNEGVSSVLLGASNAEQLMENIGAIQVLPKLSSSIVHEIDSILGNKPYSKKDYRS
# Muscarinic acetylcholine receptor M4 (Homo sapiens), sequence (P08173 whole entry, looked up): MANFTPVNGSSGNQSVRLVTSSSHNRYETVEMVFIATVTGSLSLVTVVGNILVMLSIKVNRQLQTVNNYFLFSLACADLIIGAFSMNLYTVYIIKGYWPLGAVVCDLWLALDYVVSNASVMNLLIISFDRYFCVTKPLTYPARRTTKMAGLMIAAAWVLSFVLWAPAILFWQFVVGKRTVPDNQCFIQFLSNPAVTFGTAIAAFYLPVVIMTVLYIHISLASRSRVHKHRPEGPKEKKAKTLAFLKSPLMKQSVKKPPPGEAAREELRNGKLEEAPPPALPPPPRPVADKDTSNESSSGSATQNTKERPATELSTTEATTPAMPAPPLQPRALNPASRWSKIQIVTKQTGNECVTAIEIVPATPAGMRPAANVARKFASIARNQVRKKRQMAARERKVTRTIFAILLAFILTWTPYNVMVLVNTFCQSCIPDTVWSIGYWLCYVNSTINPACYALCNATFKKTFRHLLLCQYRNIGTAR
# Dual specificity protein phosphatase 6 (Homo sapiens), sequence (Q16828 whole entry, looked up): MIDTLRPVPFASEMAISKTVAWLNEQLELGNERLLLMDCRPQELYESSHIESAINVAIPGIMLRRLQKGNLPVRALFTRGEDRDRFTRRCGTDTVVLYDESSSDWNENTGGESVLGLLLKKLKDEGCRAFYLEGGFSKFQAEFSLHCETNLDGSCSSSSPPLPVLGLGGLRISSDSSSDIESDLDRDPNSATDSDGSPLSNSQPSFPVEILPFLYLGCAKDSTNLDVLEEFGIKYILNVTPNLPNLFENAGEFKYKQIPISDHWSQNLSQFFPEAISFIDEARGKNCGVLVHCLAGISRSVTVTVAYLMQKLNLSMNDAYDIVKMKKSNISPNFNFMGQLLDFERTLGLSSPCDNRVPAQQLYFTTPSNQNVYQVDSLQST
Compound,cell count [1],inhibition [1],inhibition of aggregation [2],nuclei count [2],inhibition [3],nuclei count [3],"z-score [4, 14]","z-score [4, 15]","z-score [4, 16]",inhibition [5],fluorescence slope [6],NADPH fluorescence slope [7],slope [8],fluorescence slope [9],outcome [10],inhibition [11],inhibition [12],inhibition [13]
COc1ccc(C2/C(=C(/O)c3cnn(-c4ccccc4)c3C)C(=O)C(=O)N2CCN(C)C)cc1OC (centres undefined),517,-9.1% (inactive),16% (inactive),72.6%,-17.7% (inactive),125%,-1.21,1.21,1.2,-6.86% (inactive),-0.428 (inactive),-0.000117 (inactive),0.00586 (inactive),0.00527 (inactive),inactive,-4.78% (inactive),2.76% (inactive),15.6% (inactive)
Cc1c(C)c2cc(Cl)c(O)c(CN3CCCCC3)c2oc1=O,393,1.3% (inactive),-11.8% (inactive),100%,-14.6% (inactive),124%,0.378,-1.22,-0.936,5.26% (inactive),-0.198 (inactive),-2.2e-05 (inactive),0.00419 (inactive),,,20.3% (inactive),4.19% (inactive),6.59% (inactive)
Cc1cccc(COc2ccc(/C(O)=C3\C(=O)C(=O)N(CCN(C)C)C3c3ccncc3)cc2)c1 (centres undefined),526,3.2% (inactive),-20.7% (inactive),106%,-20.5% (inactive),126%,-1.17,0.707,-0.252,-1.75% (inactive),-0.434 (inactive),-0.000161 (inactive),0.00578 (inactive),,,-10.1% (inactive),9.07% (inactive),4.16% (inactive)
N#Cc1nc(COc2ccc(Br)cc2)oc1N1CCCC1,482,-2.8% (inactive),-13.8% (inactive),111%,14.5% (inactive),132%,-1.92,1.26,1.21,6.04% (inactive),-0.434 (inactive),-7e-05 (inactive),0.00386 (inactive),0.00636 (inactive),inactive,-0.7% (inactive),12.8% (inactive),1.37% (inactive)
COCCNC(=O)c1c(N)n(/N=C/c2cccs2)c2nc3ccccc3nc12,516,7.2% (inactive),-25.1% (inactive),108%,-36.6% (inactive),107%,0.126,0.305,-0.729,1.75% (inactive),-0.287 (inactive),-9.2e-05 (inactive),0.00574 (inactive),,,17.7% (inactive),5.03% (inactive),-26.9% (inactive)
Cn1c(=O)c2c(nc(Oc3ccc4c(c3)OCO4)n2Cc2ccc(F)cc2)n(C)c1=O,691,-7.2% (inactive),4.8% (inactive),108%,-27.6% (inactive),90.8%,-1.8,-0.122,-1.44,1.9e-07% (inactive),-0.503 (inactive),-2e-05 (inactive),0.00727 (inactive),0.00586 (inactive),inactive,-14.6% (inactive),20.6% (inactive),26.7% (inactive)
O=C(NCc1cccnc1)/C(=N\O)c1ccccc1,415,-4.8% (inactive),-9.8% (inactive),100%,-66.8% (inactive),97.2%,0.444,0.0712,-0.943,5.95% (inactive),-0.424 (inactive),1.4e-05 (inactive),0.00513 (inactive),0.00494 (inactive),inactive,-9.8% (inactive),6.94% (inactive),4.43% (inactive)
COc1cc2[nH]c3c(=O)n(CCN(C(C)C)C(C)C)cnc3c2cc1OC,531,-5.6% (inactive),-4% (inactive),102%,-26.1% (inactive),150%,0.411,-1.49,0.261,3.97% (inactive),-0.317 (inactive),-1.9e-05 (inactive),0.00406 (inactive),0.00609 (inactive),inactive,5.81% (inactive),10.1% (inactive),33.2% (inactive)
CCOC(=O)C1=C(N)c2ccccc2CC1C(C)C (centres undefined),579,9% (inactive),-22.6% (inactive),108%,-86.6% (inactive),124%,2.18,-1.31,-0.876,4.72% (inactive),-0.46 (inactive),-2.5e-05 (inactive),0.00503 (inactive),0.00588 (inactive),inactive,36% (inactive),17.7% (inactive),26.3% (inactive)
CCS(=O)(=O)CCn1c([N+](=O)[O-])cnc1C,637,5.5% (inactive),9.6% (inactive),97.3%,-68.3% (inactive),110%,0.704,2.39,0.14,27.9% (inactive),-0.507 (inactive),-8.1e-05 (inactive),0.00495 (inactive),0.00503 (inactive),inactive,19% (inactive),-12.7% (inactive),-11.5% (inactive)
CCOc1cc(C2Nc3ccccc3C(=O)N2c2ccccc2OC)ccc1O (centres undefined),587,-3.1% (inactive),-2.3% (inactive),100%,-136% (inactive),124%,0.614,-1.2,-0.417,9.07% (inactive),-0.348 (inactive),-3.8e-05 (inactive),0.0046 (inactive),0.0049 (inactive),inactive,2.2% (inactive),-2.55% (inactive),-13.2% (inactive)
CCCc1nc(N2CCOCC2)c(C#N)c2c1CCCC2,496,-5.5% (inactive),-8.4% (inactive),89.6%,-58.9% (inactive),128%,-0.193,0.212,-0.0343,5.35% (inactive),-0.436 (inactive),-0.000102 (inactive),0.00439 (inactive),0.00443 (inactive),inactive,-4.21% (inactive),19.9% (inactive),22.6% (inactive)
CC(CN1CCN(C)CC1)OC(=O)c1ccc(Cl)cc1Cl (centres undefined),495,2.7% (inactive),-4.3% (inactive),89.3%,5.7% (inactive),93.6%,0.0987,0.463,-0.406,-0.624% (inactive),-0.4 (inactive),-7.7e-06 (inactive),0.00282 (inactive),0.00468 (inactive),inactive,136% (active),11.3% (inactive),23.1% (inactive)
COc1ccc(/C(O)=C2/C(=O)C(=O)N(CCN(C)C)C2c2ccccn2)cc1OC (centres undefined),485,-2% (inactive),-10.2% (inactive),100%,-108% (inactive),103%,-0.696,-0.268,-0.24,2.71% (inactive),-0.47 (inactive),-8.1e-05 (inactive),0.00777 (inactive),0.00535 (inactive),inactive,-0.28% (inactive),-0.634% (inactive),5.99% (inactive)
Cc1ccc(-n2c(N)c(C(N)=O)sc2=S)cc1,560,-7.1% (inactive),-1.4% (inactive),104%,-12.7% (inactive),146%,-0.361,-1.13,1.48,-1.98% (inactive),-0.427 (inactive),-2.9e-05 (inactive),0.00443 (inactive),0.00756 (inactive),inactive,21.1% (inactive),2.77% (inactive),15.4% (inactive)
CCSc1nnc(NC(=O)C(CC)(C(F)(F)F)C(F)(F)F)s1,702,0.2% (inactive),-6.4% (inactive),106%,-53.9% (inactive),124%,0.12,-0.276,0.239,-9.53% (inactive),-0.447 (inactive),-4.4e-05 (inactive),0.00447 (inactive),0.00559 (inactive),inactive,21.1% (inactive),-0.9% (inactive),-31.4% (inactive)
Cc1cc(C)n(CC2CC(=O)N(c3ccc(Cl)c(Cl)c3)C2=O)n1 (centres undefined),566,-4.3% (inactive),-16.2% (inactive),104%,-50.6% (inactive),139%,0.432,-0.507,0.03,12.8% (inactive),-0.489 (inactive),-5.7e-05 (inactive),0.0052 (inactive),0.00497 (inactive),inactive,-1.93% (inactive),-1.21% (inactive),6.73% (inactive)
CCCCCC1CC(CC#CCN2CCOCC2)C(=O)O1 (centres undefined),620,-2.8% (inactive),10.5% (inactive),90.2%,-6.1% (inactive),128%,0.645,-0.292,0.592,3.49% (inactive),-0.452 (inactive),-4.2e-05 (inactive),0.00528 (inactive),0.00481 (inactive),inactive,-4.86% (inactive),-1.94% (inactive),10.9% (inactive)
CCOC(=O)c1[nH]c2cc(OC)c(OC)cc2c1NC(=O)C(C)N1CCN(Cc2ccccc2)CC1 (centres undefined),541,-4.7% (inactive),10.2% (inactive),106%,-11.1% (inactive),140%,0.355,-0.877,-1.74,13.9% (inactive),-0.0434 (active),2.3e-06 (inactive),0.00443 (inactive),0.00565 (inactive),inactive,19.7% (inactive),-0.312% (inactive),3.3% (inactive)
Cc1c(C=NCCOCc2ccccc2)cnn1C,579,0.8% (inactive),-5.6% (inactive),102%,-159% (inactive),116%,0.444,0.191,0.325,-1.98% (inactive),-0.369 (inactive),-3e-05 (inactive),0.00503 (inactive),0.00645 (inactive),inactive,-6.27% (inactive),11.7% (inactive),12.3% (inactive)
